# In PubChem BioAssay AID624483 (NMMLSC, 2012):
# Out of some 360,000 compounds screened, about 11,000 (3.1%) were called active. Not shown: some 2% with an inconclusive outcome. The sample as a whole holds a higher share of actives than the screen did. Values without a mark were called inactive. No stated cut-off is given here; in the data, active means fluorescence intensity above about 16000; inconclusive means no clear call, values can overlap the other calls; inactive means below that.
# Experiment: counter-screen for toxin protease inhibitors: compound fluorescence, primary screen, artefact control for toxin protease inhibitor project, biochemical, multiplex microsphere, HTS (AID 624483)
# Details: compound autofluorescence counterscreen, microsphere flow cytometry; active compounds read high
row,SMILES,fluorescence intensity
1,CC(=O)Nc1ccc(SCC(=O)NC(=O)c2ccc(Cl)cc2)cc1,3220
2,C=C(C)C(=O)O[C@H]1C/C(C)=C\C(=O)/C=C(\C)[C@H](O)[C@@H]2OC(=O)C(=C)[C@@H]21,2760
3,CCOc1cc(-c2cc(-c3ccc(OC)cc3)nc(N)c2C#N)ccc1O,24300 (active)
4,COc1ccc(CCN2C(=O)c3[nH]nc(-c4ccccc4O)c3C2c2ccc(C)cc2)cc1OC (stereo not given),17800 (active)
5,CN(CCO)C(=O)c1nc[nH]c1C(=O)N(C)Cc1ccccc1,6070
6,O=[N+]([O-])c1ccccc1SNc1ccccn1,2510
7,COc1ccc(C=C2CCC3C(CCCC34OCCO4)C2=O)cc1 (stereo not given),2890
8,COc1ccc(NC(=O)c2sc(=O)n(Cc3ccc(S(=O)(=O)N(C)C)cc3)c2C)cc1,5230
9,CC(=O)c1ccc(-c2cnc3c(NC=O)cc(-c4cccc(NS(C)(=O)=O)c4)cn23)cc1,4010
10,CS(=O)(=O)C1=NN2C(=N)/C(=C\c3ccc(OCCOc4ccccc4)cc3)C(=O)N=C2S1,3680
11,CCc1nc2c(OCCC3CCCCC3)cccn2c1N(C)C(=O)c1ccco1,3130
12,O=C(NCCO)C(=O)NCC(c1ccc2c(c1)OCO2)N1CCN(c2ccc(F)cc2)CC1 (stereo not given),5880
13,CCCCn1c(O)c(C(CC)=NCc2ccco2)c(=O)[nH]c1=O,22200 (active)
14,CC12c3ccccc3C(c3ccccc31)C1C(=O)N(Cc3cccnc3)C(=O)C12 (stereo not given),10400
15,O=C(O)CSc1nnc(-c2ccc3c(c2)OCO3)n1-c1ccccc1,2040
16,CCCNC(=O)C1(C)CCN(C(=O)c2ccc(F)cc2Cl)C1 (stereo not given),2840
17,OC[C@@H]1CN(Cc2cccs2)C[C@H](n2cnc3c(Nc4ccccc4)ncnc32)O1,2850
18,CN(CC1CCCN(CCc2cccc(C(F)(F)F)c2)C1)C(=O)c1ccc2nc[nH]c2c1 (stereo not given),5960
19,CCCCNC(=O)CSc1nccn1Cc1ccccc1,8790
20,CCOC(=O)C1(C(F)(F)F)N=C(N(C)C)OC(N(C)C)=N1,2190

row,SMILES,fluorescence intensity
1,CCOC(=O)c1ccc(-c2ccc3ncnc(N(C)Cc4sccc4C)c3c2)o1,3710
2,Cc1ccc2nc(NCCCNC(=O)c3cnccn3)c(C#N)cc2c1,20100 (active)
3,CCOC(=O)N1CCN(C(=O)C[C@@H]2C[C@@]3(C(=O)OC)CCCCC=C3N(CCC3=CCCCC3)C2=O)CC1,5780
4,O=C(CN1CCOCC1)Nc1c(-c2ccccc2)c2cc(Br)ccc2[nH]c1=O,21300 (active)
5,Cc1ccc2oc(C(=O)N3CCN(C)C[C@@H]3C(C)C)c(C)c2c1,3260
6,Clc1ncn(CCOc2ccccc2)c1Cl,3990
7,CCN(CC)S(=O)(=O)c1cc(C(=O)Nc2ccccn2)ccc1C,24700 (active)
8,O=C(/C=C/c1cccs1)c1cc(Cl)ccc1OC(=O)N1CCOCC1,2170
9,Cc1ccc(S(=O)(=O)N2CCN(C)CC2)cc1,4010
10,CC(=O)N/N=C(\C)c1ccc(Br)cc1Br,4300
11,C=CCn1c(=O)n(C)c2c(=O)n(C)c(=O)n(C)c21,3000
12,O=C(Nc1cc(=O)[nH]c2ncnn12)c1ccccc1Cl,16500 (active)
13,CCOC(=O)C1=C(CN2CCCCCC2)NC(=O)NC1c1cccc([N+](=O)[O-])c1 (stereo not given),4620
14,O=C(NCc1ccccc1)C1C(=O)N(Cc2ccccc2)C(=O)C1C1(O)CCCC1 (stereo not given),8420
15,CN(C)C(CNC(=O)c1cccc(S(=O)(=O)N2CCc3ccccc3C2)c1)c1ccccc1 (stereo not given),4070
16,CCOC(=O)N1CCN(C(=O)c2cn(C)c3ccc(S(=O)(=O)N(CC)CC)cc3c2=O)CC1,2950
17,COc1cccc2cc(C(=O)NCc3ccc(C)cc3)c(=N)oc12,4920
18,CC1(C2CC2)NC(=O)N(CC(=O)N2CCN(c3ccccc3F)CC2)C1=O (stereo not given),2860
19,CC(C)CCC(C)NC(=O)c1ccc2nccnc2c1 (stereo not given),4050
20,CC1CC(C)CN(CCCNC(=O)c2csc3c2CCCCC3)C1 (stereo not given),5260

row,SMILES,fluorescence intensity
1,CCOC(=O)c1cnn(Cc2ccccc2Cl)c1N,24600 (active)
2,CN(C)/C=C/C(=O)c1cnc2sccn2c1=O,4610
3,CCOc1ccc(-c2nc(C)sc2CC(=O)O)cc1,22400 (active)
4,COc1ccc(NC(=O)CSc2nnc(-c3cccs3)n2Cc2ccco2)cc1OC,10300
5,Cc1cc(=O)oc2cc(OC(C)C(=O)Nc3ccc(N4CCOCC4)cc3)ccc12 (stereo not given),22000 (active)
6,Cc1ccc2nc(-c3ccco3)c(Cc3cccc(Cl)c3)n2c1,4970
7,CS(=O)(=O)Nc1cccc(C2=NN(S(=O)(=O)c3ccccc3)C(c3cccs3)C2)c1 (stereo not given),8170
8,O=C(Nc1ccccc1)c1ccccc1Br,3570
9,COc1ccc(-n2ncc3c(N4CCCc5ccccc54)ncnc32)cc1,11300
10,Cc1ccc(NC(=O)c2ccc(S(=O)(=O)NCC3CCCO3)cc2)cc1C (stereo not given),4660
11,CCCCCCCCN1C(=O)[C@H](CC(=O)NCC23CC4CC(CC(C4)C2)C3)C[C@@]2(C(=O)OC)CCCCC=C12,5660
12,COc1ccc(NC(=O)C2(C)Cc3c(-c4ccc(C(N)=O)cc4)ccnc3O2)cc1 (stereo not given),3540
13,COCCCn1c(=O)/c(=C/c2ccccc2OC(C)C)s/c1=C(\C#N)C(=O)Nc1ccc(C(=O)O)cc1,4090
14,O=C(CSc1ccc(/C=N/NC(=O)c2cccc(F)c2)o1)Nc1ccccc1,8800
15,COc1ccc(C(=O)NNC(=O)c2cnccn2)cc1[N+](=O)[O-],16500 (active)
16,COc1ccc(C2OC(CCc3ccccc3)Cc3[nH]c(=S)[nH]c(=O)c32)cc1 (stereo not given),5590
17,COc1ccc(OC)c(NC(=O)Cc2cccs2)c1,3820
18,CC(C)CNS(=O)(=O)c1ccc(CCC(=O)NCc2ccc(Cl)cc2)cc1,3570
19,O=C(CN1CCOCC1)N1CCCc2c1c(=O)oc1ccc(OCc3ccccc3)cc21,22500 (active)
20,Cc1ccc(-c2nn(-c3ccccc3)cc2C(=O)NCCCN2CCCC2=O)cc1,4630
